IMPase Li inh – IMPase inhibition in cells with lithium potentiation. Potency, µM (highest dose often 59.4 µM), inactives show at the top dose activity, negative = IMPase inhibition, most hits filed as inhibitors. 210,000 compounds, 0.35% hits. AID 1457. CHO-M1 cells, IP1 TR-FRET (IP-One), carbachol + lithium;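 further: IP1 builds up when IMPase is blocked and the TR-FRET signal falls; potency means the concentration at half of the fitted maximal effect; plate controls were basal vehicle for no effect and high inhibitor control for full effect; nearly all actives have a fitted effect of over 50% in size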
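CHO cells stably expressing M1 receptor (2000/well, cultured 16–30 h) treated 30 min at 37C with compound plus low lithium. Cytosolic IP1 by TR-FRET (665/620 ratio and 620 channel) after 10 min lysis; AC50 by Hill fit.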
HPGD inh – blocks human HPGD enzyme activity | 150,000 compounds, 4.3% hits | purified HPGD, NADH fluorescence kinetic, PGE2 substrate | P15428 | Potency, µM, for the others: at the highest dose activity change, negative = inhibition, actives largely listed as inhibitors; active means well fitted inhibition curve with a large enough effect, not every such curve was filed as active; inconclusive means small, poorly fitted or top-dose-only effect, or another doubt; inactive means no such curve, though single readings can be large or run the other way; further: potency means the concentration at half of the fitted maximal effect
Target sequence (P15428 whole entry, looked up): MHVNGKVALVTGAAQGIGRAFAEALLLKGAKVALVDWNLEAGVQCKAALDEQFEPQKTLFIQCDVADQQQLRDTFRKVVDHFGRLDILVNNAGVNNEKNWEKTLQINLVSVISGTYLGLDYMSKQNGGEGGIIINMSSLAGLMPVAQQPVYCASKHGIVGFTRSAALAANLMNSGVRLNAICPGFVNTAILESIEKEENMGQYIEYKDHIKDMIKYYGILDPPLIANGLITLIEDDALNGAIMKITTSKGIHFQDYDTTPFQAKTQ
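NADH formation kinetics: reaction with 30 uM PGE2 and 1 mM NAD+ (final), 20 nM enzyme, Tris-HCl pH 8 with Tween 20, after 15 min compound preincubation at room temperature. Fluorescence change, last versus first of five reads.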
IMPase inh – IMPase inhibition in cells | P97697 | CHO-M1 cells, IP1 accumulation, HTRF TR-FRET ratio | inhibition (IP1 accumulation), % at 46.1 µM | 120,000 tested, under 10 active | AID 901; active means well fitted curve in the direction sought with a large enough effect in the signal ratio, not every such curve was filed as active; inconclusive means small, poorly fitted or top-dose-only effect, or a change in a side signal; inactive means no such curve, though single readings can be large or run the other way; the % refers to the signal ratio;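 further: cells stimulated with carbachol in lithium chloride buffer; plate controls were DMSO basal wells for no effect and reference inhibitor wells for full effect; higher means more IMPase inhibition seen as more IP1 and lower FRET ratio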
Target sequence (P97697 whole entry, looked up): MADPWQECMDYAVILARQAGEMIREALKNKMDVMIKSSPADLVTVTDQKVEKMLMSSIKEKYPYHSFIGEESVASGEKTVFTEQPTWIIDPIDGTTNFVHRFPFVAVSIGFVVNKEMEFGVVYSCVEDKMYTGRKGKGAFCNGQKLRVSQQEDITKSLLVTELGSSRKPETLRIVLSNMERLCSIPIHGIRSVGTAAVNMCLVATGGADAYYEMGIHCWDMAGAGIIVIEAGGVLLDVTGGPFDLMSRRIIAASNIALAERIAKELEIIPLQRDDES
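Measured: the HTRF emission ratio (665/620 nm) plus the 620 nm donor channel, each fitted to the Hill equation to give AC50. Cells were CHO-M1 given compounds up to 46 uM and a 30 min carbachol stimulation at 37C.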
PNC inhibitor – blocks assembly of the perinucleolar compartment; PC3M PTB-GFP, PNC prevalence imaging, 16 h; stronger effect = lower value; activity change (PNC), negative = inhibition, % at 10 µM; 140,000 compounds, 3.1% hits; AID 2417;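 active means readout at or below -70, meaning at least 70% loss of cells showing the perinucleolar compartment, a nuclear body marking cancer cells; inconclusive means readout between -30 and a set limit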;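 further: plate controls were DMSO wells for no effect and camptothecin positive control wells for full effect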
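Compounds are pinned in duplicate onto adhered PC3M cells stably expressing GFP-tagged PTB and incubated 16 h at 37 C. Cells are then fixed, nuclei stained with Hoechst, and PNC-positive cells counted.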
12-hLO inh – inhibitors of human 12-lipoxygenase (ALOX12) | Potency, µM (doses to about 57.1 µM), for the others: top-dose activity change, negative = inhibition, hits mostly inhibitors | purified 12-hLO, xylenol orange hydroperoxide absorbance | 150,000 compounds, 0.12% hits | P18054; further: potency means the concentration at half of the fitted maximal effect; nearly all actives have a fitted effect of over 55% in size
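Lipoxygenase turnover measured by absorbance at 573 and 405 nm after Fe-XO development. Human 12hLO 150 nM, arachidonate 40 uM, pH 7.0 Hepes buffer with detergent; 15 min compound preincubation, 30 min reaction.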
ALDH1A1 block – blocks purified human ALDH1A1 activity; P00352; Purified ALDH1A1, NADH fluorescence, propionaldehyde substrate; Potency, µM (doses to about 75.3 µM), inactives show at the highest dose activity, negative = inhibition, usual class: inhibitors; 220,000 compounds, 7.3% hits; AID 1030; active means well fitted inhibition curve with a large enough effect, not every such curve was filed as active; inconclusive means small, poorly fitted or top-dose-only effect, or another doubt; inactive means no such curve, though single readings can be large or run the other way;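 further: potency means the concentration at half of the fitted maximal effect; plate controls were no enzyme wells and a reference inhibitor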
* = called active by the depositor; ? = inconclusive; . = no result given; [ ] = another dose, or the depositor's remark. Hits are enriched below; roughly 11% of the tested compounds scored in any of these assays. Unless noted, the call rests on the fitted dose curve; in most records, active means well fitted curve in the direction sought with a large enough effect; inconclusive means small, poorly fitted or top-dose-only effect, or another doubt; inactive means no such curve, though single readings can be large; an effect the other way counts as inactive or inconclusive. Unless noted, on the % scale 0 is the no-effect control and ±100 the full control effect.

SMILES	IMPase Li inh	HPGD inh	IMPase inh	PNC inhibitor	12-hLO inh	ALDH1A1 block
Cc1ccc(CNC(=O)Cn2cc(C(F)(F)F)ccc2=O)cc1	-2%	-16%	.	-28	1%	-4%
O=C(c1ccc(Cl)cc1)N1CCC(O)(CSc2ccccc2)CC1	21%[38.3 µM]	-3%	-12[1.84 µM]	-91*	2%	1.4µM*
O=C1C(Nc2ccccc2)=C2CCCC=C2N1c1ccccc1	22%	.	.	.	.	13µM*
COc1ccc(N2CCC(CNS(=O)(=O)c3cccc(C(F)(F)F)c3)C2)cc1 (stereo unspecified)	12%[38.3 µM]	-19%	4	8	-18%	8.9µM*
COCCN1C(=O)/C(=C/c2cc3c(cc2Br)OCO3)NC1=S	9%	.	.	.	.	0.2µM*
O=C(NC1CCCCC1)C(c1ccco1)N(CCc1ccccc1)C(=O)C(F)(F)F (stereo unspecified)	29%	-2%	12	27	-3%	32µM*
CC(C)(C)c1nc2ccccc2c2nnc(SCC(=O)NCc3ccco3)n12	6%[38.3 µM]	16µM*	0	-19	4%	25µM*
O=C(O)/C=C/C(=O)NNC(=O)c1ccccc1Br	0%[38.3 µM]	?	1	34	-5%	11µM*
O=C(O)c1ccc2oc(SCC(=O)N3CCCCC3)nc2c1	5%	8.9µM*	5	0	12%	13%
Cc1ccc(S(=O)(=O)Oc2ccc(/C=C3/N=C(c4ccccc4)OC3=O)cc2)cc1	0%	-25%	.	114	0%	8.9µM*
CCOC(=O)OCC1OC(C#CC(C)(C)C)C=CC1OC(=O)OCC (stereo unspecified)	.	.	.	.	.	23%[13.5 µM]
CCOC(=O)c1c(-c2ccccc2)oc2ccc(OCc3cccc(Br)c3)cc12	.	.	-10	.	.	.
COc1ccccc1CNC(=O)c1ccc(Br)o1	12%	40µM*	.	?	1%[0.00818 µM]	?
Nc1c(C(=O)c2ccc(Cl)cc2)oc2ccccc12	11%	-9%	.	54	-2%	3%
Cn1c(NCCO)nc2c1c(=O)n(Cc1cccc(F)c1)c(=O)n2C	.	.	-2	.	.	.
COc1nc(C)ccc1-c1noc(-c2ccccn2)n1	20%[38.3 µM]	22µM*	0	6	1%	-6%
COCc1ccc([C@@H]2C[C@H]3CN(Cc4ccccc4C)C(=O)[C@]34CCCN24)o1	24%	.	.	.	.	20µM*
COCc1cc(C)nc(SCC(=O)c2ccc(O)c(O)c2)c1C#N	57%[38.3 µM]	16µM*	2[1.84 µM]	33	-22%	-13%
CC(C)[C@H](NC(=O)c1ccco1)C(=O)NC12CC3CC(CC(C3)C1)C2	23%	.	.	.	.	3%
COC(=O)C1=C(C)N(CCc2ccc(OC)c(OC)c2)C(=O)/C1=C\c1ccc(O)cc1	4%	-2%	.	-116*	-2%	25µM*
O=C(Cc1ccc(Br)cc1)Nc1ccc(S(=O)(=O)NCC2CCCO2)cc1 (stereo unspecified)	-1%	.	.	.	.	-12%
COC(=O)C(Cc1ccc(O)cc1)NC(=O)c1ccccc1OC (stereo unspecified)	21%[38.3 µM]	-11%	-7	-5	2%	28µM*
O=C(O)CCn1nnc(-c2cccs2)n1	-5%[38.3 µM]	0%	-18	-105*	3%	17%
CCc1ccc(CCC(=O)Nc2nnc(C)s2)o1	13%[38.3 µM]	-5%	5	-22	3%	-12%
Cc1nn(Cc2ccccc2Cl)c(C)c1N	8%[38.3 µM]	0%	9	82	-1%	-4%
SMILES	IMPase Li inh	HPGD inh	IMPase inh	PNC inhibitor	12-hLO inh	ALDH1A1 block
COc1ccc(-c2cc(OC(=O)c3cccc(Cl)c3)c3c(C)oc(C)c3c(=O)c2)cc1	.	.	1	.	.	.
CCCOc1cc(C)nc(-c2ccccc2O)n1	.	.	?	-19	-10%	10µM*
COc1ccc(NC(=O)CC(=O)Nc2ccc(OC)cc2OC)c(OC)c1	-9%[38.3 µM]	2%	-5	-127*	-8%	27%
COc1ccc(NC(=O)COC(=O)Cn2nnc3ccccc32)cc1	24%	.	.	.	.	-9%
c1c2c(cc3sc(N4CCOCC4)nc13)OCO2	-1%[38.3 µM]	28µM*	-1	-6	-4%	10µM*
O=C(Nc1ccccc1NC(=O)c1csnn1)c1csnn1	-1%	.	.	.	.	?
COc1ccc(S(=O)(=O)N(C)CC(=O)N2CCN(Cc3ccccc3)CC2)cc1C	35%[38.3 µM]	-15%	1	?	3%	16µM*
O=C(CN1CCN(S(=O)(=O)c2ccc(Br)cc2)CC1)Nc1ccccc1F	26%[38.3 µM]	-16%	2	18	-10%	28µM*
CCOC(=O)N/N=C1/C[C@@H](O)[C@@H](O)[C@@H]2[C@@H]3C(=O)N(Cc4ccc5c(c4)OCO5)C(=O)[C@H]3CC[C@H]12	.	.	.	.	.	18%[13.5 µM]
Cc1cc(/C=C2\SC(=O)N(CC(=O)Nc3ccccc3F)C2=O)c(C)n1C	4%	.	.	.	.	?
Cc1c(N/C(=N/S(=O)(=O)c2ccc(F)cc2)c2ccccc2)c(=O)n(-c2ccccc2)n1C	.	.	.	.	.	1%
CN1CCN(C(=O)c2ccc3c(=O)n(Cc4ccc(Cl)cc4)c(=S)[nH]c3c2)CC1	-15%[38.3 µM]	-19%	?	-8	-18%	22µM*
Cc1cc(C)n(-c2ccc(Cl)c(C(=O)NCc3ccccc3)n2)n1	4%	.	.	.	.	-5%
COc1ccc(CCn2c(C)cc(C(=O)CCl)c2C)cc1OC	27%	.	.	.	.	0.11µM*
O=C(CN1CCOc2ccccc21)NCc1ccco1	25%[38.3 µM]	-27%	1	-106*	-10%	11µM*
Cc1ccc(C2N(c3ccc(F)cc3)C(=O)C3CCCN32)cc1 (stereo unspecified)	11%[38.3 µM]	-11%	8	-11	-8%	6%
C=CCOC(=O)N[C@@H](CCc1ccccc1)C(C(C)=O)C(C)=O	-13%	-7%	.	.	.	8%
C=CCn1c(SCC(=O)NC2CCCCC2)nnc1C1CCCCC1	-3%[38.3 µM]	1%	9	17	4%	3%
Cn1cc(CN2CCc3ccccc3C2)c2ccccc21	22%[38.3 µM]	-16%	11	-17	-3%	14µM*
CC(=O)N1CCC2(CCCN(c3ccccn3)C2)CC1	12%	?	.	.	1%	?
COc1ccc(C(=O)COC(=O)C(CCCCN2C(=O)C3C4C=CC(C4)C3C2=O)N2C(=O)C3C4C=CC(C4)C3C2=O)cc1 (stereo unspecified)	7%	-2%	10	5	5%	10µM*
Fc1ccc(-c2nnc(CSc3nnc(-c4cccs4)o3)o2)cc1	-1%[38.3 µM]	?	-2	?	3%	-2%
CC(C)c1ccc(NC(=O)C2CCCN(S(=O)(=O)c3ccc(Br)s3)C2)cc1 (stereo unspecified)	.	.	-3	.	.	.

Screens from PubChem BioAssay.
